Results from PubChem BioAssay AID1159580 (chemical genetic matrix, 2015).
Values joined by “and” are separate entries in the source; they are usually repeats but may differ in a detail not shown here. Equal values may be shown once. The whole screen tested about 5,500 compounds, of which about 2,000 (36%) were called active. Another 18% or so got no clear call; they are omitted. No stated cut-off is given here; in the data, active means normalized growth mostly below about 0.91 (no sharp cut-off); inconclusive means no clear call, values can overlap the other calls; inactive means mostly above about 0.92. The list shows a part of the results.

Assay: chemical genetic growth profiling, strain panel (AID 1159580);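 further: tested at 20 µM; growth read once vehicle control cultures reached saturation at 30 °C; 1 = growth at the plate median or of vehicle wells; lower values mean less growth of the strain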
Conditions: growth OD

Measured: normalized growth

O=C1NC(O)=NC1(c1ccccc1)c1ccccc1
inactive: S. cerevisiae deletion strains, locus YJR075W, strain HOC1, active compounds read low 1.01 | S. cerevisiae deletion strains, locus YKL009W, strain mrt4, active compounds read low 1.01 | S. cerevisiae deletion strains, locus YKL068W, active compounds read low 1.02 | S. cerevisiae deletion strains, locus YKL085W, strain MDH1 (second series), active compounds read low 1 | S. cerevisiae deletion strains, locus YKL085W, strain MDH1, active compounds read low 1 | S. cerevisiae deletion strains, locus YKL160W, strain elf1, active compounds read low 1.03 | S. cerevisiae deletion strains, locus YKL190W, strain CNB1, active compounds read low 1.01 | S. cerevisiae deletion strains, locus YKR001C, strain vps1, active compounds read low 1.01 | S. cerevisiae deletion strains, locus YKR026C, strain gcn3, active compounds read low 1.02 | S. cerevisiae deletion strains, locus YKR091W, strain srl3, active compounds read low 1.02 | S. cerevisiae deletion strains, locus YLL001W, strain dnm1, active compounds read low 1.02 | S. cerevisiae deletion strains, locus YLL026W, active compounds read low 1.01 | S. cerevisiae deletion strains, locus YLL041C, strain sdh2, active compounds read low 1.01 | S. cerevisiae deletion strains, locus YLR027C, strain aat2, active compounds read low 1.02 | S. cerevisiae deletion strains, locus YLR039C, strain RIC1, active compounds read low 0.995 | S. cerevisiae deletion strains, locus YLR058C, strain SHM2, active compounds read low 1.01 | S. cerevisiae deletion strains, locus YLR102C, strain apc9, active compounds read low 1.02 | S. cerevisiae deletion strains, locus YLR113W, strain HOG1, active compounds read low 1.01 | S. cerevisiae deletion strains, locus YLR221C, strain rsa3, active compounds read low 1.03 | S. cerevisiae deletion strains, locus YLR258W, strain gsy2, active compounds read low 1.03 | S. cerevisiae deletion strains, locus YLR262C, strain YPT6 (second series), active compounds read low 1.05 | S. cerevisiae deletion strains, locus YLR262C, strain YPT6, active compounds read low 1.03 | S. cerevisiae deletion strains, locus YLR268W, strain sec22, active compounds read low 1.05 | S. cerevisiae deletion strains, locus YLR320W, strain mms22, active compounds read low 1.03 | S. cerevisiae deletion strains, locus YLR330W, strain CHS5, active compounds read low 1.01 | S. cerevisiae deletion strains, locus YLR342W, strain FKS1 (second series), active compounds read low 0.985 | S. cerevisiae deletion strains, locus YLR342W, strain FKS1, active compounds read low 1.02 | S. cerevisiae deletion strains, locus YLR357W, strain rsc2, active compounds read low 1.01 | S. cerevisiae deletion strains, locus YLR370C, strain arc18, active compounds read low 1.01 | S. cerevisiae deletion strains, locus YLR371W, strain rom2, active compounds read low 1.02 | S. cerevisiae deletion strains, locus YLR384C, strain iki3, active compounds read low 1.01 | S. cerevisiae deletion strains, locus YLR418C, strain cdc73, active compounds read low 1 | S. cerevisiae deletion strains, locus YML016C, strain PPZ1, active compounds read low 1.01 | S. cerevisiae deletion strains, locus YML032C, strain rad52, active compounds read low 1.03 | S. cerevisiae deletion strains, locus YML120C, strain ndi1, active compounds read low 1.02 | S. cerevisiae deletion strains, locus YML124C, strain tub3, active compounds read low 1.01 | S. cerevisiae deletion strains, locus YMR058W, strain fet3, active compounds read low 1.01 | S. cerevisiae deletion strains, locus YMR078C, strain ctf18, active compounds read low 1.02 | S. cerevisiae deletion strains, locus YMR125W, strain sto1, active compounds read low 1.02 | S. cerevisiae deletion strains, locus YMR129W, active compounds read low 1.02 | S. cerevisiae deletion strains, locus YMR205C, strain PFK2, active compounds read low 1.04 | S. cerevisiae deletion strains, locus YMR223W, strain ubp8, active compounds read low 0.991 | S. cerevisiae deletion strains, locus YMR231W, strain pep5, active compounds read low 1.02 | S. cerevisiae deletion strains, locus YMR263W, strain SAP30, active compounds read low 1.01 | S. cerevisiae deletion strains, locus YMR307W, strain GAS1, active compounds read low 0.906 | S. cerevisiae deletion strains, locus YNL067W, strain RPL9B, active compounds read low 1.01 | S. cerevisiae deletion strains, locus YNL071W, strain lat1, active compounds read low 1.02 | S. cerevisiae deletion strains, locus YNL128W, strain TEP1, active compounds read low 1.01 | S. cerevisiae deletion strains, locus YNL153C, strain GIM3, active compounds read low 1.01 and 0.985 | S. cerevisiae deletion strains, locus YNL175C, strain NOP13, active compounds read low 0.974 | S. cerevisiae deletion strains, locus YNL183C, strain NPR1, active compounds read low 0.954 | S. cerevisiae deletion strains, locus YNL197C, strain WHI3, active compounds read low 0.983 | S. cerevisiae deletion strains, locus YNL209W, strain ssb2, active compounds read low 1.02 | S. cerevisiae deletion strains, locus YNL224C, strain SQS1, active compounds read low 0.984 | S. cerevisiae deletion strains, locus YNL233W, strain BNI4, active compounds read low 1.01 | S. cerevisiae deletion strains, locus YNL248C, strain rpa49, active compounds read low 1.01 | S. cerevisiae deletion strains, locus YNL250W, strain rad50, active compounds read low 1.02 | S. cerevisiae deletion strains, locus YNL271C, strain bni1, active compounds read low 1.02 | S. cerevisiae deletion strains, locus YNL298W, strain CLA4, active compounds read low 1.01 | S. cerevisiae deletion strains, locus YNL307C, strain MCK1, active compounds read low 1.02 | S. cerevisiae deletion strains, locus YNL322C, strain KRE1 (second series), active compounds read low 1.01 | S. cerevisiae deletion strains, locus YNL322C, strain KRE1, active compounds read low 1.01 and 0.973 | S. cerevisiae deletion strains, locus YNR049C, strain mso1, active compounds read low 1.01 | S. cerevisiae deletion strains, locus YNR052C, strain pop2, active compounds read low 1.01 | S. cerevisiae deletion strains, locus YOL006C, strain TOP1, active compounds read low 1.01 | S. cerevisiae deletion strains, locus YOL012C, strain htz1 1.06 | S. cerevisiae deletion strains, locus YOL147C, strain pex11, active compounds read low 1.01 | S. cerevisiae deletion strains, locus YOR001W, strain rrp6, active compounds read low 1 | S. cerevisiae deletion strains, locus YOR061W, strain CKA2, active compounds read low 1 | S. cerevisiae deletion strains, locus YOR069W, strain VPS5, active compounds read low 1.01 | S. cerevisiae deletion strains, locus YOR070C, strain gyp1, active compounds read low 1.01 | S. cerevisiae deletion strains, locus YOR080W, strain dia2, active compounds read low 1.01 | S. cerevisiae deletion strains, locus YOR083W, strain WHI5 (second series), active compounds read low 0.98 | S. cerevisiae deletion strains, locus YOR083W, strain WHI5, active compounds read low 1.03 | S. cerevisiae deletion strains, locus YOR106W, strain vam3, active compounds read low 1.02 | S. cerevisiae deletion strains, locus YOR136W, strain idh2, active compounds read low 1.01 | S. cerevisiae deletion strains, locus YOR144C, strain elg1, active compounds read low 1.01 | S. cerevisiae deletion strains, locus YOR184W, strain ser1, active compounds read low 1.02 | S. cerevisiae deletion strains, locus YOR231W, strain MKK1, active compounds read low 0.985 | S. cerevisiae deletion strains, locus YOR265W, strain rbl2, active compounds read low 1.01 | S. cerevisiae deletion strains, locus YOR270C, strain vph1, active compounds read low 1.03 | S. cerevisiae deletion strains, locus YOR290C, strain snf2, active compounds read low 1.03 | S. cerevisiae deletion strains, locus YOR316C, strain cot1, active compounds read low 1.02 | S. cerevisiae deletion strains, locus YPL051W, strain arl3, active compounds read low 1 | S. cerevisiae deletion strains, locus YPL055C, strain LGE1, active compounds read low 1.01 and 0.95 | S. cerevisiae deletion strains, locus YPL078C, strain atp4, active compounds read low 1.01 | S. cerevisiae deletion strains, locus YPL106C, strain sse1, active compounds read low 1.03 | S. cerevisiae deletion strains, locus YPL240C, strain hsp82, active compounds read low 1.02 | S. cerevisiae deletion strains, locus YPL241C, strain CIN2, active compounds read low 1 | S. cerevisiae deletion strains, locus YPL256C, strain CLN2, active compounds read low 0.982 | S. cerevisiae deletion strains, locus YPR119W, strain clb2, active compounds read low 1.02 | S. cerevisiae deletion strains, locus YPR141C, strain kar3, active compounds read low 1.01 | S. cerevisiae deletion strains, locus YPR163C, strain tif3, active compounds read low 1.02 | S. cerevisiae deletion strains, locus YPR167C, strain met16, active compounds read low 1.02 | S. cerevisiae deletion strains, strain wtn01, active compounds read low 1.03 | S. cerevisiae strains, strain wild type, active compounds read low 1.01
